Structures are written as SMILES. The whole screen tested about 310,000 compounds, of which about 11,000 (3.5%) were called active. Not shown: some 4% with an inconclusive outcome. This is one part of a sample in which actives are shown more often than they occur. Values without a mark were called inactive. Calls follow the shape of the dose curve; as a rule, active = well fitted inhibition curve with a large enough effect; inconclusive = small, poorly fitted or top-dose-only effect, or another doubt; inactive = no such curve, though single readings can be large or run the other way.
Potency is read from the fitted curve at half-maximal effect.

The experiment has as its target 4'-phosphopantetheinyl transferase ffp (Bacillus subtilis) (UniProt Q9F4F7). Nature of the experiment: qHTS Assay for Inhibitors of Bacillus subtilis Sfp phosphopantetheinyl transferase (PPTase).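 Also: the enzyme is Sfp with the accession as filed and its product quenches rhodamine fluorescence.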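 As to largest response in the series, negative = inhibition: 0% = enzyme reaction without inhibitor and -100% = no enzyme wells.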 As to conditions: Biochemical Sfp PPTase activity. The method, boiled down:
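Fluorescence-quenching assay with 15 nM Sfp, 5 uM rhodamine-CoA and 12.5 uM BHQ-2-labelled ybbR peptide in pH 7.6 Hepes/MgCl2 buffer. Enzyme was pre-incubated with compound for 15 min at room temperature. Rate was taken from the 30-min fluorescence change (525/598 nm).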
(In general: In qHTS, concentration-response curves come from the screen itself.)
With `O=C(CSCC(=O)Nc1cccc([N+](=O)[O-])c1)Nc1ccccc1`, the largest response in the series, negative = inhibition was 7.95%.
For `CCOC(=O)C1(Cc2cccc(OC)c2)CCN(Cc2csc(C(C)=O)c2)CC1`, the largest response in the series, negative = inhibition was 5.75%.
`NNC(=O)c1oc2nc(-c3ccccc3)cc(-c3ccco3)c2c1N`: the largest response in the series, negative = inhibition was -13.3%.
As to `CCCOc1ccc(C2c3c(oc4cc(C)c(C)cc4c3=O)C(=O)N2CCCN2CCOCC2)cc1` (centres undefined), the Potency was 50.1 µM (active).
For the molecule `COc1ccc(CCNC(=O)c2c(C)nn(-c3ccccc3)c2Cl)cc1`, the largest response in the series, negative = inhibition was 9.27%.
Same read-out and setting: the same measure for `CCOc1ccc2nc(Nc3nc4ccc(NC(C)=O)cc4s3)sc2c1`: -21.4%.
As for `Cc1cccc(N2C(=O)c3ccc(C(=O)Nc4cccc(C(=O)O)c4)cc3C2=O)c1`, the largest response in the series, negative = inhibition is 8.86%.
With `CC(C)[C@H](NC(=O)N1c2ccccc2NC(=O)[C@@H]1C(C)C)C(=O)N[C@H](C(=O)O)c1ccccc1`, the largest response in the series, negative = inhibition was 21%.
As to `COC(=O)C1=C(C)N(c2ccc(Br)cc2)C(=O)/C1=C\c1ccco1`, the largest response in the series, negative = inhibition was -29.4%.
With `O=C(Nc1ncc([N+](=O)[O-])s1)C1COc2ccccc2O1` (centres undefined), the largest response in the series, negative = inhibition is -25.4%.
Same read-out and setting: the same measure for `CCCS(=O)(=O)Nc1ccc(-c2cn3c(n2)SCC3)cc1`: -22.5%; for `O=C(Oc1ccc(F)cc1)N1CCOCC1`: 11.2%.
On to `COc1ccc(/C=N/Nc2ccccc2C(=O)O)cc1`, for which the largest response in the series, negative = inhibition is 11.5%.
The same measure, in the same setting: in the case of `Cc1cc(C)c(OCC(=O)N/N=C/c2ccco2)c(C)c1` it was 2.54%; in that of `O=C1COc2ccc(S(=O)(=O)Nc3ccc(OC(F)(F)F)cc3)cc2N1`, 25.6%; in that of `O=C(Nc1ccccc1N1CCN(C(=O)c2ccccc2)CC1)c1ccco1`, 14.1%.
Consider `COc1cccc(-c2coc3cc4oc(=O)c(CC(=O)O)c(C)c4cc23)c1`, for which the largest response in the series, negative = inhibition is 3.72%.
With `Cc1onc(C(=O)NN)c1C(=O)N1CCN(C(c2ccccc2)c2ccccc2)CC1`, the largest response in the series, negative = inhibition is 1.91%.
Consider `COC(=O)c1ccc(/C=N/N2C(C)CCCC2C)cc1` (centres undefined), for which the largest response in the series, negative = inhibition is 13.3%.
The same measure, in the same setting: in the case of `CCN(C(=O)c1cc([N+](=O)[O-])ccc1NCc1cccnc1)c1ccccc1` it was -0.174%.
On to `COc1ccc(CCN2CC(C(=O)NCCN3CCNC3=O)CCC2=O)cc1` (centres undefined), for which the largest response in the series, negative = inhibition is 19%.
With `Cc1cccc(CSc2nc3c(c(=O)n2C)SCC3)c1`, the Potency is 50.1 µM (active).
For `Cc1ccc(C(=O)CSc2nnc(Cn3nnc4ccccc43)n2C)cc1`, the largest response in the series, negative = inhibition is 4%.
For the molecule `C[C@]12CC[C@@H]3c4ccc(O)cc4C[C@@H](CCCCCCCCCS(=O)CCCC(F)(F)C(F)(F)F)C3[C@@H]1CC[C@@H]2O` (some centres undefined), the largest response in the series, negative = inhibition is -0.311%.
Take `Cc1nn2c(c1-c1ccccc1)N=C(c1ccco1)CC2c1ccccc1` (centres undefined): the Potency is 15.8 µM (active).
Consider `O=C(CNC(=O)C(c1ccccc1)c1ccccc1)N/N=C\c1ccc2c(c1)OCO2`, for which the largest response in the series, negative = inhibition is -10.2%.
On the same count and under the same terms, the same measure for `CCCCOc1ccc(-c2ncc(C(=O)OCC)c(N)n2)cc1`: 3.34%.
Regarding `O=C(COc1ccc(Cl)cc1Cl)N/N=C/c1ccccn1`, the largest response in the series, negative = inhibition is -29.7%.
For `CCCCOC(=O)Cn1c(=N)n(CCN(CC)CC)c2ccccc21`, the largest response in the series, negative = inhibition was 8.57%.
As for `Cc1ccc(C(=O)NNc2ncnc3ccccc23)cc1`, the Potency is 70.8 µM (active).
In the case of `CCn1c(CC(=O)Nc2ccccc2C)nnc1SCC(=O)NC1=NCCS1`, the largest response in the series, negative = inhibition was 7.23%.
`Cc1ccccc1NC(=O)CN1C(=O)N/C(=C\c2cccn2-c2cccc(C(=O)O)c2)C1=O`: the Potency was 20 µM (active).
On to `CCOc1ccccc1NC(=O)Cn1nnc(C(=O)NCc2cccs2)c1N`, for which the Potency was 50.1 µM (active).
For `CC[C@H](C)[C@H](NC(=O)[C@H](Cc1cnc[nH]1)NC(=O)[C@@H](N)CCC(=O)O)C(=O)N1CCC[C@H]1C(=O)N[C@@H](C)C(=O)O`, the largest response in the series, negative = inhibition was 3.28%.
In the case of `CN1CCc2c(sc3c2c(NCc2ccco2)nc2nnnn23)C1`, the Potency is 11.2 µM (active).
With `Cc1cccc(C)c1NC(=S)N1CCCCCC1`, the largest response in the series, negative = inhibition is 11.7%.
Regarding `COc1ccc(NC(=S)N2CCCC(CO)C2)c(OC)c1` (centres undefined), the largest response in the series, negative = inhibition was -15.1%.
With `O=S(O)S(=O)(=O)O`, the largest response in the series, negative = inhibition is 7.74%.
Regarding `Cc1ccc(S(=O)(=O)N(CC(O)CN2C(=O)NC(C)(C)C2=O)c2cccc([N+](=O)[O-])c2)cc1` (centres undefined), the largest response in the series, negative = inhibition was 5.58%.
In the case of `Nc1ccccc1Sc1ccc(C(F)(F)F)cc1[N+](=O)[O-]`, the largest response in the series, negative = inhibition is 4.01%.
Same read-out and setting: the same measure for `Cc1ccccc1CN1C(=O)c2ccccc2Sc2ccc(C(=O)NCCCN3CCOCC3)cc21`: -13.2%; for `Oc1ccccc1CN1CCN(C(c2ccccc2)c2ccccc2)CC1`: -13.4%; for `COc1ccc(NC(=O)c2cc(-c3cc(OC)c(OC)c(OC)c3)nc3ccccc23)c(OC)c1`: 1.5%.
Take `Cc1ccc(NC(=O)Cn2nnc(C(=O)NCc3ccco3)c2N)c(C)c1`: the largest response in the series, negative = inhibition was -4.99%.
Turning to `COc1ccccc1-c1nnc(NC(=O)c2ccc3ncsc3c2)o1`, the Potency was 79.4 µM (active).
For the molecule `O=C(CN1CCN(c2ccc(O)cc2)CC1)NC1CCCc2ccccc21` (centres undefined), the Potency was 17.8 µM (active).
`CC(=O)C1=C(C)NC(=O)NC1c1ccc2c(c1)OCO2` (centres undefined): the largest response in the series, negative = inhibition is 0.489%.
Consider `Oc1ccc(-c2onc3ccc(Cl)cc23)cc1`, for which the Potency was 22.4 µM (active).
As to `Cc1cc(C)nc(N/N=C/c2c(C)oc3ccccc23)n1`, the largest response in the series, negative = inhibition was -2.54%.
`COc1ccc(CNS(=O)(=O)c2cc(-c3cc(C)no3)ccc2C(C)C)cc1`: the largest response in the series, negative = inhibition is 7.48%.
Take `COc1ccc(CNc2ncncc2-c2ccccc2C)c(OC)c1`: the largest response in the series, negative = inhibition is -23.8%.
Still for that read-out and setting: the same measure for `Cn1c(SCC(=O)N2CCCC2)nnc1-c1ccc2c(c1)OCO2`: 8.6%.
For the molecule `S=c1[nH]nc(-c2cc(-c3ccccc3)n[nH]2)n1/N=C/c1c2ccccc2cc2ccccc12`, the Potency is 50.1 µM (active).
Take `CC1(C)Cc2ccccc2-c2[nH]c(=S)[nH]c(=O)c21`: the largest response in the series, negative = inhibition is 2.54%.
Regarding `Cc1cc(NC(=O)CCC(=O)N(CC(=O)NCC2CCCO2)c2ccccc2)no1` (centres undefined), the largest response in the series, negative = inhibition is -5.59%.
For the molecule `O=C(Cc1ccc(Cl)cc1)NC1CCS(=O)(=O)C1` (centres undefined), the largest response in the series, negative = inhibition is 11.6%.
With `CCOC(=O)C1=NO[C@@]2(C=C(Br)C(=O)[C@H]3O[C@H]32)C1`, the Potency was 31.6 µM (active).
`COc1cc2c(cc1OC)CN(C(=O)c1cc(S(=O)(=O)N3CCCCC3)ccc1Cl)CC2`: the largest response in the series, negative = inhibition was 8.46%.
Turning to `COc1cc(OC)cc(C(=O)Nc2nnc(SCC(=O)NCC3CCCO3)s2)c1` (centres undefined), the largest response in the series, negative = inhibition was -4.79%.
